Experimental data: PubChem BioAssay
Unmarked numbers belong to inactive results. Activity calls are given as the source filed them.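 Rule for the calls: active = inhibition of the reporter signal at or above 50%; inactive = inhibition below 50%.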

experiment: inhibitors of poly I:C-induced TLR3 signaling, primary screen, cell-based, poly I:C stimulus, luciferase, 10K MLSCN set (AID 602277); conditions: HEK293-TLR3 RL24 IRF3 luciferase reporter, at 10 µM, active compounds read high

Row | SMILES | inhibition
1 | Cc1ccc(C)c(S(=O)(=O)NCc2ccc(C(=O)N3CCN(C)CC3)cc2)c1 | 19.6%
2 | COc1ccc(S(=O)(=O)N2CCN(C3CCCCCCC3)CC2)cc1 | 24.3%
3 | O=C1NCCCc2c1no[n+]2[O-] | 6.4%
4 | Cc1ccc(S(=O)(=O)Cc2ccc(C(=O)NCCCN3CCN(C)CC3)o2)cc1 | 100% (active)
5 | COC(=O)c1[nH]c2cccc(C)c2c1NC(=O)CN1CCCc2ccccc21 | 20%
6 | Cc1ccccc1NC(=O)c1ccc(NC(=O)c2ccco2)cc1 | -35.1%
7 | CCC(C)OC(=O)n1ccc(C(=O)Nc2nccs2)n1 (stereo not given) | -27.4%
8 | O=C(CCCn1c(=O)c2sccc2n(Cc2ccc(F)cc2)c1=O)NCc1ccco1 | 15.5%
9 | O=C(Nc1ccc(CN2CCCCC2)cc1)c1ccc2c(c1)OCO2 | -5.01%
10 | COc1cc(C(=O)N2c3ccccc3CC2C)cc(OC)c1OC (stereo not given) | 33.5%
11 | COC(=O)c1ccc(CSc2ncnc3c2nnn3-c2ccc(OC)cc2)o1 | -32.3%
12 | Cc1ccc2nc(CSc3nnc(-c4ccco4)n3-c3ccccc3)cc(=O)n2c1 | -20%
13 | Cc1nc(-c2cnn(-c3ccccc3)c2)c2cc(C)oc2n1 | -22.9%
14 | COC(=O)CN1C(=O)C2(C(C#N)=C(N)Oc3c2c(C)nn3-c2ccccc2)c2ccccc21 (stereo not given) | 19.7%
15 | CC(=O)c1c(C)nc(C)nc1NC(=O)Cc1ccccc1 | 20.5%
16 | O=C1c2ccccc2C(=O)N1OCc1ccccc1 | 21.5%
17 | CS(=O)(=O)N(CC(=O)NCc1ccccn1)c1ccc2c(c1)OCCO2 | 15.8%
18 | CCOc1ccc(NC(=O)CN2CCN(CC(=O)Nc3ccc(F)c(F)c3)CC2)cc1 | 23%
19 | CCNC(=O)Cn1cnc2c1c(=O)n(C)c(=O)n2C | 14.3%
20 | COc1ccccc1C(=O)Nc1c2c(nn1-c1cccc(C)c1C)CS(=O)(=O)C2 | 19.1%

Row | SMILES | inhibition
21 | COc1ccc(-c2nc(N)nc(C)c2Oc2ccccc2Br)c(O)c1 | 53% (active)
22 | CCc1ccc(NC(=O)c2cc(-c3ccco3)on2)cc1 | -129%
23 | CCOC(=O)N1CCC(N(C(=O)Nc2ccc(Cl)c(Cl)c2)C(C)CC)CC1 (stereo not given) | -18.2%
24 | Cc1ccc(C)c(-n2c(Cc3cc(=O)[nH]c(=O)[nH]3)nnc2SCC(=O)NCc2ccco2)c1 | 5.02%
25 | CC(C)(C)OC(=O)N1CCOCCOCCN(C(=O)OC(C)(C)C)CCOCCOCC1 | 6.47%
26 | O=C(Nc1ccc(N2CCCC2=O)cc1)c1cccc(F)c1 | -122%
27 | CCOC(=O)C1CCN(Cc2ccc(C(=O)OC)cc2)CC1 | 12.5%
28 | COc1ccc(OCC(=O)N2CCN(C(=O)c3cccs3)CC2)cc1 | 17.7%
29 | Cn1cnnc1SCC(=O)NCc1cccc(C(F)(F)F)c1 | 3.97%
30 | COC(=O)Cn1c(C)nc2c(sc3nc(C)cc(C)c32)c1=O | -91.2%
31 | CC1=C(C#N)C(=O)NC(C)(C)C1 | 21.4%
32 | Cn1c(=O)c(C(=S)NC(=O)C2CC2)c(N)n(Cc2ccccc2)c1=O | 14.5%
33 | CCCc1[nH]nc2c1C(c1cccc(OC(=O)c3ccco3)c1)C(C#N)=C(N)O2 (stereo not given) | 18%
34 | CC(C)c1ccc(-c2nc(N3CCCCC3)[nH]c(=O)c2C#N)cc1 | -1.05%
35 | Cn1cc(CC(=O)Nc2cccc(C#N)c2)c2ccccc21 | -0.551%
36 | CCCN(CCC)CCNC(=O)C(NS(=O)(=O)c1ccc2c(c1)CCC(=O)N2)c1ccccc1 (stereo not given) | 24.9%
37 | O=c1c2ccccc2sn1-c1ccc(S(=O)(=O)N2CCCCC2)cc1 | 7.09%
38 | Cc1ccc(-n2c(=O)[nH]c3c(C(N)=O)nc(CC(C)C)nc32)cc1 | 8.27%
39 | CN1CCN(C(=O)CN(Cc2ccc(Cl)cc2)S(C)(=O)=O)CC1 | 19.4%
40 | CCOC(=O)c1sc(NC(=O)CSc2nnc(-c3ccco3)n2CC)c(C(=O)OCC)c1C | -38.2%
